# From the supplement of paper PMC11634586
# Counter-ions that a name gives are not always drawn. Values without a mark were called inactive.
# System: NCI-H1688
# Test: inhibition of cell viability relative to untreated control (fraction); higher = stronger growth inhibition, active = 0.5 or more
# Settings: 30 µM; 24 h
# How it was run: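 After seeding at 3 × 10^3 cells/well in 96-well plates and a 24 h wait, NCI-H1688 small cell lung cancer cells received a natural compound library (TargetMol) at 30 µM for 24 h, kept at 37°C with 5% CO2. Triplicate readings of Cell Counting Kit-8 absorbance at 450 nm measured viability. Each value is the inhibition of cell viability as a fraction, derived from viability normalised to untreated cells.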
row,SMILES,inhibition of cell viability
1,CN[C@@H]1[C@H](O)[C@H](NC)[C@H]2O[C@@]3(O)C(=O)C[C@@H](C)O[C@H]3O[C@@H]2[C@H]1O [Spectinomycin dihydrochloride],0.186
2,C=C1CC[C@H]2C(=C)CC[C@H]3C(=C)C(=O)O[C@@H]3[C@@H]12 [Dehydrocostus Lactone],0.992 (active)
3,NC(=O)NC1NC(=O)NC1=O (stereo not drawn) [Allantoin],0.00777
4,O=c1c(-c2ccc(O)cc2)coc2cc(O)ccc12 [Daidzein],0.0274
5,COc1cc(O)c(C(C)=O)c(OC)c1 [Xanthoxyline],-0.308
6,C[C@@H]1O[C@@H](O[C@H]2[C@H](O[C@H]3CC[C@@]4(C)[C@@H](CC[C@]5(C)[C@@H]4CC=C4[C@@H]6CC(C)(C)CC[C@]6(C(=O)O)CC[C@]45C)[C@]3(C)CO)OC[C@H](O)[C@@H]2O)[C@H](O)[C@H](O)[C@H]1O [Alpha-Hederin],0.999 (active)
7,CC1C(=O)OC2C(O)C34C5CC(C(C)(C)C)C36C(OC(=O)C6O)OC4(C(=O)O5)C12O (stereo not drawn) [Ginkgolide B],-0.0261
8,Nc1nc(=O)c2c([nH]1)NCC(CNc1ccc(C(=O)N[C@@H](CCC(=O)O)C(=O)O)cc1)N2C=O (stereo partly drawn) [Calcium folinate],0.028
9,COc1cc(C[C@H]2C(=O)OC[C@@H]2Cc2ccc(OC)c(OC)c2)ccc1O [Arctigenin],0.431
10,C[C@H](CCC(=O)O)[C@H]1CC[C@H]2[C@@H]3CC[C@@H]4C[C@H](O)CC[C@]4(C)[C@H]3CC[C@]12C [Lithocholic acid],-0.0194
11,O=C(O[C@@H]1Cc2c(O)cc(O)cc2O[C@@H]1c1ccc(O)c(O)c1)c1cc(O)c(O)c(O)c1 [(-)-Epicatechin gallate],0.121
12,O=C1C[C@@H](c2ccc(O)cc2)Oc2cc(O)cc(O)c21 [Naringenin],-0.726
13,Nc1ccccc1C(=O)CC(N)C(=O)O (stereo not drawn) [Kynurenine],-0.292
14,C=C1CC[C@@H]2[C@](C)(CO)[C@H](O)CC[C@@]2(C)[C@H]1C/C=C1\C=COC1=O [Dehydroandrographolide],0.14
15,NC(=O)CCC(N)C(=O)O (racemic) [DL-Glutamine],-0.221
16,O=c1c(O[C@@H]2O[C@H](CO)[C@H](O)[C@H](O)[C@H]2O)c(-c2ccc(O)c(O)c2)oc2cc(O)cc(O)c12 [Hyperoside],-0.0387
17,COc1cc(/C=C/C(=O)CC(=O)/C=C/c2ccc(O)c(OC)c2)ccc1O [Curcumin],0.315
18,C[C@H]1[C@H](C)CC[C@]2(C(=O)O[C@@H]3O[C@H](CO[C@@H]4O[C@H](CO)[C@@H](O[C@@H]5O[C@H](C)[C@H](O)[C@@H](O)[C@H]5O)[C@H](O)[C@H]4O)[C@@H](O)[C@H](O)[C@H]3O)CC[C@]3(C)C(=CC[C@@H]4[C@@]5(C)C[C@@H](O)[C@H](O)[C@@](C)(CO)[C@@H]5CC[C@]43C)[C@H]12 [Asiaticoside],0.145
19,COc1cc(C2Oc3cc([C@H]4Oc5cc(O)cc(O)c5C(=O)[C@@H]4O)ccc3OC2CO)ccc1O (stereo partly drawn) [Silibinin],0.0271

row,SMILES,inhibition of cell viability
1,O=C(O)c1cc(O)c(O)c(O)c1 [Gallic acid],0.44
2,NCCc1c[nH]cn1 [Histamine],0.233
3,O=c1[nH]cnc2nc[nH]c12 [6-Hydroxypurine],-0.00202
4,Cc1c(C(=O)NCCO)[n+]([O-])c2ccccc2[n+]1[O-] [Olaquindox],0.00372
5,CC1=CC(=O)CC(C)(C)[C@@]1(O)/C=C/C(C)=C\C(=O)O [Abscisic acid],-0.139
6,COc1cc(CCC(=O)O)ccc1O [Hydroferulic acid],0.0171
7,OC[C@H]1OC(O)[C@@H](O)[C@@H](O)[C@@H]1O (stereo partly drawn) [Mannose],0.0629
8,CC[C@@]1(O)C(=O)OCc2c1cc1n(c2=O)Cc2cc3cc(O)ccc3nc2-1 [Hydroxy Camptothecine],0.97 (active)
9,CC(C)CCC[C@@H](C)[C@H]1CC[C@H]2[C@@H]3CC[C@H]4CC(=O)CC[C@]4(C)[C@H]3CC[C@]12C [5alpha-Cholestan-3-one],-0.0937
10,CC1CCC(C(C)C)C(O)C1 (racemic) [DL-Menthol],0.0236
11,CC[C@]1(O)C[C@@H]2CN(CCc3c([nH]c4ccccc34)[C@@](C(=O)OC)(c3cc4c(cc3OC)N(C)[C@H]3[C@@](O)(C(=O)OC)[C@H](OC(C)=O)[C@]5(CC)C=CCN6CC[C@]43[C@@H]65)C2)C1 [Vinblastine sulfate],0.764 (active)
12,COc1cc(C(C)=O)ccc1O [Acetovanillone],0.213
13,C=CCc1ccc(O)c(-c2cc(CC=C)ccc2O)c1 [Magnolol],-0.288
14,O=C(O)c1cccnc1 [Nicotinic acid],0.0212
15,C=CC[C@@H]1/C=C(\C)C[C@H](C)C[C@H](OC)[C@H]2O[C@@](O)(C(=O)C(=O)N3CCCC[C@H]3C(=O)O[C@H](/C(C)=C/[C@@H]3CC[C@@H](O)[C@H](OC)C3)[C@H](C)[C@@H](O)CC1=O)[C@H](C)C[C@@H]2OC [Tacrolimus (FK506)],0.0216
16,C[C@@H]1O[C@@H](O[C@H]2[C@H](Oc3cc(O)c4c(=O)cc(-c5ccc(O)cc5)oc4c3)O[C@H](CO)[C@@H](O)[C@@H]2O)[C@H](O)[C@H](O)[C@H]1O [Rhoifolin],0.127
17,C[C@]12CCC(=O)C=C1CC[C@@H]1[C@@H]2[C@@H](O)C[C@@]2(C)[C@H]1CC[C@]2(O)C(=O)CO [Hydrocortisone],0.0716
18,COc1ccc2cc3[n+](cc2c1OC)CCc1cc2c(cc1-3)OCO2 [Berberine hydrochloride],-0.108
19,C[C@]12CCC(=O)C=C1CC[C@@H]1[C@@H]2CC[C@@]2(C)[C@H]1CC[C@]2(O)C(=O)CO [Cortodoxone],-0.112
